From PubChem
This excerpt belongs to a sample that is enriched for hits.
Giardia FBPA inh = qHTS Assay for Inhibitors of Fructose-1,6-bisphosphate Aldolase from Giardia Lamblia; 290,000 tested, 0.71% active; Potency, µM (highest dose often 59.6 µM), hits mostly inhibitors; purified Giardia FBPA; A8B2U2; AID 2451, 2010; also: nearly all actives have a fitted effect of over 55% in size
Target sequence (A8B2U2 whole entry, looked up): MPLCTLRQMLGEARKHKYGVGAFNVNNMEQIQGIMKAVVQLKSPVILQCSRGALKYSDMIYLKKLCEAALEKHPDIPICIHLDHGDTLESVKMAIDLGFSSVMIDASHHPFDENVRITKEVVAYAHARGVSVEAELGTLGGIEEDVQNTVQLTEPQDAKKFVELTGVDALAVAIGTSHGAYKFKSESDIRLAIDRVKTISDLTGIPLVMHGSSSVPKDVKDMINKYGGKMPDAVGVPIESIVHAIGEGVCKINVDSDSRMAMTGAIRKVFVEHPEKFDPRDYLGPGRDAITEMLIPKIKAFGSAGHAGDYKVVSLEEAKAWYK
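Giardia FBPA (40 nM reagent) was preincubated 10 min at RT with compound (up to 57.5 uM final), then substrate plus GAPDH/TPI/NAD/arsenate coupling system with diaphorase/resazurin was added; resorufin fluorescence (525/598 nm) was read after 20 min.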
LmPK inhibitor = qHTS Assay for Inhibitors of Leishmania Mexicana Pyruvate Kinase (LmPK) | Potency, µM (series often up to 57.5 µM), usual class: inhibitors | purified LmPK, Kinase-Glo ATP luminescence, 1 h | Q27686 | 290,000 tested, 0.37% active
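In 50 mM imidazole pH 7.2 with 7 mM MgCl2, LmPK (0.1 nM) turned over PEP (0.5 mM) and ADP (0.1 mM) for 1 h at room temperature. Luciferase read-out of ATP.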
Shiga inhibitor = A qHTS for Small Molecule Inhibitors of Shiga Toxin. 290,000 tested, 9.2% active. Vero cells, Shiga toxin protein synthesis inhibition reporter. inhibition, % at 38.7 µM; in the data active = inhibition mostly above about 28%, no sharp cut-off; inactive = mostly below about 43%
TbPYK inhibitor = qHTS of Trypanosoma Brucei Inhibitors; pyruvate kinase (Trypanosoma brucei), Q57TT1; TbPYK enzyme, Kinase-Glo Plus ATP luminescence, 45 min; Potency, µM (highest dose often 76.8 µM), most hits filed as inhibitors; 410,000 tested, 0.12% active; also: nearly all actives have a fitted effect of over 50% in size
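Assay buffer: 50 mM TEA pH 7.2, 100 mM KCl, 10 mM MgCl2, 0.05% BSA, 0.01% Tween-20. Pyruvate kinase from T. brucei plus substrate met compound, then ADP (130 uM final). Luminescence was read post 45 min RT.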
Cycloheximide cs = Cycloheximide Counterscreen for Small Molecule Inhibitors of Shiga Toxin; cell reporter, cycloheximide protein synthesis inhibition counterscreen; max response, %; 300,000 tested, 12% active; in the data active = max response mostly above about 13%, no sharp cut-off; inactive = mostly below about 14%; also: read at 38.3 µM for the half of the compounds with a filed dose
RE007 growth inh = qHTS Assay for Inhibitors of the HIV-1 protein Vpr; S. pombe RE007 Vpr strain, BacTiter-Glo ATP luminescence, 24 h; Potency, µM (titrated, usually from 92.2 µM), most hits filed as inhibitors; 360,000 tested, 0.21% active; active = well fitted falling curve with a large enough effect; inconclusive = small, poorly fitted or top-dose-only effect; inactive = no such curve, though single readings can be large or run the other way; also: nearly all actives have a fitted effect of over 50% in size
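Fission yeast strain RE007, carrying one chromosomally integrated HIV-1 vpr copy, was seeded at OD 0.01 in PMG+AL medium with 23 nL pinned compound. After 24 h at 30 °C and 99% humidity, viability was read by BacTiter-Glo luminescence.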
Hits are given with their value; 0 = inactive; ? = inconclusive; - = no result given; + = active, no number. Unless noted, calls follow the shape of the dose curve; as a rule, active = well fitted curve in the direction sought with a large enough effect; inconclusive = small, poorly fitted or top-dose-only effect, or another doubt; inactive = no such curve, though single readings can be large; an effect the other way counts as inactive or inconclusive.

SMILES	Giardia FBPA inh	LmPK inhibitor	Shiga inhibitor	TbPYK inhibitor	Cycloheximide cs	RE007 growth inh
C/C(CC(=O)NC1CCCCC1)=N\NC(=O)c1ccccc1C	0	0	63.4	0	0	0
Cc1ccccc1-c1nnc(CN2CCC(C)CC2)o1	0	0	71	0	27	0
Cc1ccc(NC(=S)NNC(=O)Nc2ccccc2)cc1	0	0	108.9	0	54.2	0
CCOc1ccc(OCc2ccc(C(=O)NN)o2)cc1	0	0	54	0	30	0
Clc1ccccc1CSc1nnc(-c2ccncc2)o1	-	0	54	0	47	?
O=C(Nc1cccc(O)c1)c1cccc(NC(=O)c2cccs2)c1	0	0	0	0	0	0
CC(=O)c1ccc(OCCCC(=O)Nc2ccc3c(c2)OCCO3)cc1	-	-	-	0	-	0
FC(F)(F)c1ccccc1/C=N/Nc1ccccn1	0	0	58.7	0	25.3	0
CC(C)OC(=O)Cn1nnc2c(cnn2-c2ccccc2)c1=O	0	0	64.8	0	45.8	0
COCC1CCCCN1C(=O)c1ccc2oc(CCCc3ccccc3)nc2c1 (configuration not stated)	0	0	61	0	37	0
COc1cc2cc3c(N)c(C(=O)NCc4ccco4)sc3nc2cc1OC	0	0	54	0	16	0
c1ccc(-c2nnc3sc(CN4CCc5ccccc54)cn23)cc1	0	0	46.3	0	0	0
COc1ccccc1/C=N/Nc1cc(C)nc(N2CCOCC2)n1	0	0	0	0	24.0	0
O=C(CSc1n[nH]c(-c2ccccc2)n1)NCCc1ccccc1	-	-	-	0	-	-
COc1cccc(CNC(=O)CSc2nc3ccc(C)cc3[nH]2)c1	0	0	0	0	17	0
Cc1cnc(CNc2ncncc2-c2ccccc2C)cn1	0	-	-	-	-	-
COCC(=O)N1CCC2(CCCN(c3ccc(-c4ccccc4)cc3)C2)CC1	0	-	-	0	-	-
N#Cc1c(NC(=S)NC(=O)c2ccccc2)sc2c1CCN(CCc1ccccc1)C2	0	0	0	-	0	-
N=C(N)SCc1cn2ccccc2n1	0	0	0	0	0	0
COC(=O)CSc1nc(C)cc(N2CCOCC2)n1	0	0	52.6	0	0	0
O=c1oc2ccccc2c(Nc2ccc3ccccc3c2)c1[N+](=O)[O-]	0	0	0	0	22	0
O=c1[nH][nH]c2c(N=Cc3ccccc3O)ccc(F)c12	6.3µM	0	0	0	0	0
CCCc1nc2cc(Cl)c([N+](=O)[O-])cc2o1	0	0	0	0	0	0
c1ccc(-c2nc(N3CCOCC3)sc2-c2ccccc2)cc1	0	0	0	0	0	0
O=C(NCc1ccccc1)c1ccc(S(=O)(=O)NCc2ccco2)cc1	0	0	53.2	0	37.8	0
SMILES	Giardia FBPA inh	LmPK inhibitor	Shiga inhibitor	TbPYK inhibitor	Cycloheximide cs	RE007 growth inh
CC(C)NC(=O)C1(C)CN(S(C)(=O)=O)CC(=O)N1Cc1ccc2c(c1)OCO2 (configuration not stated)	-	-	-	-	-	0
CCOc1ccccc1NC(=O)CSc1nnc2[nH]c(=O)cc(-c3ccccc3)n12	-	-	-	0	-	-
Nc1c(-c2cccc(Cl)c2)cnn1-c1ccccc1	0	0	70	0	45	0
O=C(NCCSSCCNC(=O)c1ccccc1)c1ccccc1	-	-	-	0	-	0
Cc1cc(NC(=O)CC2(CC(=O)O)CCCC2)n(C)n1	0	0	0	0	0	0
CC(C)(C)OC(=O)NCCCCCNC(=O)c1[nH]cnc1C(=O)Nc1cc(Br)ccc1F	-	-	-	0	-	0
COC(=O)CCC(NC(=O)c1cc(-c2ccc3c(c2)OCCO3)oc1C)C(=O)OC (configuration not stated)	0	0	0	0	0	0
Cc1ccc(-c2cc(C(=O)Nc3cc(C)on3)c3ccccc3n2)cc1	0	0	0	0	0	0
COc1ccc(Cl)cc1NC(=O)CN(C)C(=O)c1ccc(N2CCCCCC2)c([N+](=O)[O-])c1	-	-	-	0	-	0
Cc1cccnc1NC(=S)Nc1ccc(Br)cc1Cl	0	0	126	0	79	0
